# Data: PubChem BioAssay AID799 (SRMLSC, 2007)
# Screen size: about 140,000 compounds; about 840 (0.6%) were called active. What follows is part of a selection rich in actives, with near analogues and random picks from the rest. Unmarked numbers belong to inactive results.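 Rule for the calls: active = viability gain under doxorubicin at or above a set limit, the compound median plus 3 SD (cut at about 4.7% in these data); inactive = the rest.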
# Test: H69AR viability gain despite doxorubicin, primary screen, MRP-1 activator project, H69AR cells, CellTiter-Glo (AID 799);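 note: MRP-1 overexpressing cells given doxorubicin 25 µM after compound pretreatment; 18-22 h compound pretreatment then 72 h with doxorubicin before readout; 0% = doxorubicin-only wells and 100% = vehicle-treated cells without doxorubicin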
# Conditions: viability rescue, at 10 µM, stronger effect = higher value
row,Structure (SMILES),viability increase
1,O=S(=O)(Nc1ccc(Oc2ncccn2)c(Cl)c1)c1ccc(F)cc1,-2.28%
2,CCC(C(=O)OCC(=O)Nc1c(Cl)cc(Cl)cc1Cl)c1ccccc1 (centres undefined),0.97%
3,CCCc1c(C)nc2c(Br)cccc2c1Cl,0.38%
4,CC(C)(C)NC(=O)COC(=O)c1cc(Br)ccc1Cl,1.61%
5,Cc1c(C2=CCN(S(=O)(=O)c3ccc(Cl)cc3)CC2)c2ccccc2n1C,-0.07%
6,Cc1cccc(OCc2ccc(C(=O)Nc3ccc(F)cc3)cc2)c1,4.9% (active)
7,Oc1c(C(c2cccs2)N2CCN(c3ccc(F)cc3)CC2)sc2ncnn12 (centres undefined),10.6% (active)
8,CCOc1ccc(/C=N/OCC(=O)NCc2cccs2)cc1,0%
9,CCCOc1ccc(Cn2ccnc2)cc1[N+](=O)[O-],-1.18%
10,CC(C)(C)c1ccc(C(=O)NCc2nnc(SCC(=O)N3CCCc4ccccc43)n2-c2ccccc2)cc1,-0.43%
11,CCN(CC(=O)NCCc1ccccc1)S(=O)(=O)c1ccc(C)cc1,-2.77%
12,Cc1ccsc1C(=O)N/N=C/c1ccc([N+](=O)[O-])cc1,0.85%
13,CCN(C(=O)COC(=O)c1c(NC(C)=O)sc(C)c1C)C1CCS(=O)(=O)C1 (centres undefined),-2.05%
14,CCOP(=O)(OCC)C(Nc1cccc(C)c1)c1ccc(F)cc1 (centres undefined),0.43%
15,Cc1nnc(-c2ccc(Oc3ccc(C)c(C)c3)c([N+](=O)[O-])c2)o1,-1.23%
16,COc1ccc(/C=C/C(=O)Nc2c(C)nn(C)c2C)cc1COc1ccc(Br)cc1,7.14% (active)
17,COc1ccc2nc(Nc3nc4ccc(NC(C)=O)cc4s3)sc2c1,-4.94%
18,COc1ccc(C(=O)ON=C2c3ccccc3-c3ccccc32)cc1OC,-0.45%
19,Cc1cc(NC(=O)CCC2COc3ccccc3O2)no1 (centres undefined),0%
20,N#C/C(C(=O)N1CCOCC1)=C1/SC(Cc2ccc(F)cc2)C(=O)N1c1ccccc1 (centres undefined),-0.96%

row,Structure (SMILES),viability increase
1,CCOC(=O)c1cnc2ccc(F)cc2c1Nc1ccc2c(c1)OCCO2,-1.56%
2,Cc1ccc(C(=O)C(=S)N2CCOCC2)cc1,-2%
3,O=C(Cc1ccccc1)Nc1cccc(C(=O)N/N=C/c2ccco2)c1,-0.32%
4,O=C(Nc1ccccc1)c1ccc2c(c1)OCO2,-0.11%
5,Cc1cccc(NC(=O)CSc2nc3c(c(=O)[nH]2)CCCC3)c1C,-0.17%
6,CS(=O)(=O)N(CC(=O)N1CCN(Cc2ccc3c(c2)OCO3)CC1)c1ccc2c(c1)OCO2,-1.42%
7,COc1cc(C(=S)NC2CCCCC2)ccc1O,-2.71%
8,CN(C)CCCNC(=S)NCc1ccc(Cl)cc1,-0.81%
9,COc1ccc(C)cc1NC(=O)CCC(=O)Nc1nnc(C(F)(F)F)s1,1.24%
10,COCC(C)n1c(C)cc(C(=O)CSc2cc(C)c3ccccc3n2)c1C (centres undefined),0.22%
11,Cc1cc(C(=O)OCC(=O)c2c(N)n(C)c(=O)n(C)c2=O)c(C)o1,-2.26%
12,COc1cc(C(=O)Nc2cc(C(F)(F)F)ccc2N2CCOCC2)ccc1O,-4.55%
13,Cn1nccc1CNC(=O)c1ccnn1C,10.8% (active)
14,O=C1NC(=Nc2ccc(Cl)cc2)SC1Cc1cccc(Cl)c1Cl (centres undefined),6.35% (active)
15,Cc1ccccc1NC(=O)CNc1ccccc1N1CCCCC1,-3.04%
16,Cc1cccc(C)c1NC(=O)CSc1ccc([N+](=O)[O-])cn1,-2.01%
17,CC(=O)NC1C(OCc2ccccc2)OC(COC(C)=O)C(OC(C)=O)C1OC(C)=O (centres undefined),-1.54%
18,COc1ccc2nc(NC(=O)[C@@H]3CCCN3C(=O)c3cccs3)sc2c1,-1.42%
19,Cc1cc(C(=O)N/N=C/c2cc([N+](=O)[O-])cc(C)c2O)n[nH]1,5.47% (active)
20,CC(C)(C)CC(C)(C)NCC(O)COCCOc1ccc(Br)cc1 (centres undefined),-4.69%

row,Structure (SMILES),viability increase
1,c1ccc2c(CSCc3nc4ccccc4[nH]3)cccc2c1,-0.17%
2,CC(C)c1nnc(NC(=O)C2CCCN2S(=O)(=O)c2ccc(Cl)cc2)s1 (centres undefined),-0.99%
3,Cc1nnnn1/C(=C\c1ccccc1)C(=O)OCC(=O)N1CC2(C)CC1CC(C)(C)C2 (centres undefined),-4.97%
4,O=S(=O)(NCCSc1ccccn1)c1ccc(Cl)cc1,0.85%
5,NC1=NC(=O)C(Cc2cccc(Cl)c2Cl)S1 (centres undefined),-0.15%
6,O=C1CCCC(O)=C1N=Nc1ccc2ncsc2c1,-2.88%
7,CN1/C(=C\C(=O)c2cccnc2Cl)C(C)(C)c2ccccc21,-0.96%
8,O=C(Nc1ccn(Cc2ccc(F)cc2)n1)c1ccncc1,1.75%
9,COC(=O)N/N=C/c1ccc(-c2ccc(Cl)c(Cl)c2)o1,9.18% (active)
10,CC(=O)Nc1ccn(Cc2c(F)cccc2Cl)n1,-1.03%
11,CN1/C(=C\C(=O)c2oc3ccccc3c2N)C(C)(C)c2ccccc21,5.19% (active)
12,O=C(Cn1nnc(-c2ccccc2)n1)N/N=C/c1ccc(-c2ccc(Cl)cc2)o1,-1.7%
13,Cc1ccc(S(=O)(=O)Nc2ccc3ncccc3c2)cc1,5.23% (active)
14,Cc1ccc(C(=O)/C=C/Nc2ccc(S(=O)(=O)Nc3onc(C)c3C)cc2)cc1,-1.44%
15,Cc1ccc(O)c(-c2cc(C(=O)NCc3ccccc3)[nH]n2)c1,-1.43%
16,CCn1c(SCC(=O)Nc2ccc(C)cc2)nc2nc3c(cc2c1=O)CCCC3,0.07%
17,CCC(=O)Nc1ccc(C(=O)Nc2cccc(OC)c2)cc1,-2.62%
18,COc1ccc([N+](=O)[O-])cc1NC(=O)CCc1ccccc1,-1.62%
19,COc1ccc(C)cc1NC(=O)CSc1ccc(Cl)cc1,-1.28%
